From PubChem BioAssay (NCATS) come the findings set out here.

Inconclusive results are not listed. Activity calls are given as the source filed them. Unless noted, calls follow the shape of the dose curve; as a rule, active = well fitted curve in the direction sought with a large enough effect; inconclusive = small, poorly fitted or top-dose-only effect, or another doubt; inactive = no such curve, though single readings can be large; an effect the other way counts as inactive or inconclusive.

Test [1] is described as follows: Primary qHTS for inhibitors of nuclear receptor binding SET domain protein 2 (NSD2) in an isogenic RCH-ACV NSD2 p.E1099K mutant (9B) (AID 1645876). Also: potency is read from the fitted curve at half-maximal effect; nearly all actives have a fitted effect of over 70% in size. On the technique in general: Quantitative high-throughput screening tests each substance at several concentrations.
Test [2] in a line: Primary qHTS for inhibitors of nuclear receptor binding SET domain protein 2 (NSD2) in an RCH-ACV wild type WT cells (2C) (AID 1645877). Also: potency is read from the fitted curve at half-maximal effect; nearly all actives have a fitted effect of over 70% in size.
For test [3], the target named is Glutathione peroxidase 1 (Homo sapiens) (UniProt P07203). Put plainly: Primary qHTS Assay for Inhibitors of Recombinant Selenoprotein Glutathione Peroxidase 1 (GPX1) (AID 1845191). Also: nearly all actives have a fitted effect of over 65% in size. Also: potency is read from the fitted curve at half-maximal effect. The essentials: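 10 nM GPX1 + cpd, 30 min RT; start w/ 1 mM GSH, 0.5 mM cumene hydroperoxide, 0.5 mM NADPH, 100 nM GR, 0.01% BSA; buffer 50 mM Tris-HCl pH 7.5, 2 mM EDTA, 150 mM NaCl; Fl 340/450, 0 & 15 min.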
Chain of Glutathione peroxidase 1 (Homo sapiens) (P07203 whole entry, looked up): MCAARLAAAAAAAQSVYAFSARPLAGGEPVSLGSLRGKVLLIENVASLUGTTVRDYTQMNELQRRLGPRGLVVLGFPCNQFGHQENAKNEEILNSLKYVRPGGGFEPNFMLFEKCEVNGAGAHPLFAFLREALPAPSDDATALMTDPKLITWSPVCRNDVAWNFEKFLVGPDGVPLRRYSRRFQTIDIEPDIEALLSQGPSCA

In test [4] the target is Phospholipid hydroperoxide glutathione peroxidase GPX4 (Homo sapiens) (UniProt P36969). In words: Primary qHTS Assay for Inhibitors of Recombinant Selenoprotein Glutathione Peroxidase 4 (GPX4) (AID 1845192). Also: nearly all actives have a fitted effect of over 65% in size. Also: potency is read from the fitted curve at half-maximal effect. The essentials:
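NADPH consumption, followed by fluorescence at 340/450 nm between 0 and 15 min, reports GPX4 activity via coupled glutathione reductase (100 nM). Enzyme 200 nM was pre-exposed to compound 30 min; 0.5 mM cumene hydroperoxide and 1 mM GSH served as substrates.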

Test [5] in a line: qHTS drug screen for cell cycle checkpoint inhibitors in PARPi-resistant BRCA-mutant ovarian cancer cell lines. (AID 1963452; calls by dose curve). Particulars: PEO1/OlaR viability, CellTiter-Glo luminescence, 96 h, stronger effect = lower value. The essentials: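 PEO1, PEO4 and PEO1/OlaR ovarian cancer cells, 600 per well, exposed 96 h at 37C to a dilution series. Viability read by CellTiter-Glo luminescence, normalized to DMSO and empty wells; activity summarized as Z-AUC.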

Where [6] appears, read: measured here: PEO1 parental Z-AUC.

Chain of Phospholipid hydroperoxide glutathione peroxidase GPX4 (Homo sapiens) (P36969 whole entry, looked up): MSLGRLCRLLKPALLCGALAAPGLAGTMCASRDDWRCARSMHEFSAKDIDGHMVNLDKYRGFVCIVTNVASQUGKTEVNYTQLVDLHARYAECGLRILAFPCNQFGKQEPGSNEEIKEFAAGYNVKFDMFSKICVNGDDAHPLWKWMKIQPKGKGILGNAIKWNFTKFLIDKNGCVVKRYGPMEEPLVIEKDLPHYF

Turning to `CC(C)(C)NC(=O)c1cncn1C1CCN(c2ccc(-c3nnc(C(F)(F)F)o3)cn2)CC1`, the Potency in test [1] is 2.63 µM (active); in test [2] it was 2.35 µM (active). Moreover, the Potency result in test [3] and in test [4] was “inactive” in each case. Moreover, the Z-AUC in test [5] was -0.537 (inactive); in test [5] (setting [6]) it was 0.427; in test [5] (measured here: PEO4 Z-AUC) it was 0.071.
Turning to `c1ccc2c(-c3cnn4cc(-c5ccc(OCCN6CCOCC6)cc5)cnc34)ccnc2c1`, the figures for the Potency in test [1] and in test [2] were 3.62 µM (active) and 3.23 µM (active), respectively. Besides, the Potency result in test [3] and in test [4] was “inactive” in each case. Besides, the Z-AUC in test [5] was -1.41 (inactive); in test [5] (setting [6]) it was -1.08; in test [5] (measured here: PEO4 Z-AUC), -0.99.
For `CCOC(=O)CCNc1cc(N2CCc3ccccc3CC2)nc(-c2ccccn2)n1`, the Potency was 2.35 µM (active) in test [1] and 2.63 µM (active) in test [2]. Moreover, the Potency result in test [3] and in test [4] was “inactive” throughout. The Z-AUC in test [5] is 0.71 (inactive); in test [5] (setting [6]), 0.271; in test [5] (measured here: PEO4 Z-AUC) it was -0.212.
On to `COc1ccc2c(c1)[C@]1(C[C@H]1c1ccc3c(/C=C/c4ccc(CN5C[C@@H](C)O[C@@H](C)C5)cc4)n[nH]c3c1)C(=O)N2`, for which the Potency in test [1] is 1.32 µM (active); in test [2], 0.0295 µM (active). The Potency entry in test [3] and in test [4] was “inactive” each time. Also, the Z-AUC is 0.356 (inactive) in test [5], -0.0342 in test [5] (setting [6]) and -0.785 in test [5] (measured here: PEO4 Z-AUC).
As for `CC[C@H](Nc1ncnc2nc[nH]c12)c1oc2ccccc2c(=O)c1-c1cccc(F)c1`, the Potency was 1.32 µM (active) in test [1] and 1.48 µM (active) in test [2]. Also, the Potency entry in test [3] and in test [4] was “inactive” throughout. In addition, the Z-AUC in test [5] is 0.58 (inactive); in test [5] (setting [6]), 0.184; in test [5] (measured here: PEO4 Z-AUC), 0.542.
Regarding `COc1ccccc1C(=O)Nc1cc2c(cc1N1CCNC[C@H]1C)n(C)c(=O)n2C`, the Potency is 20.9 µM (active) in test [1] and 18.6 µM (active) in test [2]. For the same molecule, the Potency result in test [3] and in test [4] was “inactive” each time. The Z-AUC was -0.6 (inactive) in test [5], -0.159 in test [5] (setting [6]) and 0.121 in test [5] (measured here: PEO4 Z-AUC).
On to `COc1cc(Nc2cnc(C#N)c(O[C@H](C)CN(C)C)n2)ncc1-c1cnn(C)c1`, for which the Potency is 0.148 µM (active) in test [1] and 0.833 µM (active) in test [2]. For the same molecule, the Potency entry in test [3] and in test [4] was “inactive” each time. The Z-AUC is -0.958 (inactive) in test [5], -0.63 in test [5] (setting [6]) and -0.472 in test [5] (measured here: PEO4 Z-AUC).
With `N#Cc1cc2cc(CN3CCC(Nc4ncnc5sc(CC(F)(F)F)cc45)CC3)c(O)cc2n1Cc1cn[nH]c1`, the Potency was 13.2 µM (active) in test [1] and 11.8 µM (active) in test [2]. Besides, the Potency result in test [3] and in test [4] was “inactive” throughout. Also, the Z-AUC in test [5] was -1.24 (inactive); in test [5] (setting [6]), -1.35; in test [5] (measured here: PEO4 Z-AUC), -1.55.
Consider `C=C1C(=O)OC2/C=C(/C)CC/C=C(/C)CCC12` (configuration not stated), for which the figures for the Potency in test [1] and in test [2] were 11.8 µM (active) and 8.33 µM (active), respectively. The Potency entry in test [3] and in test [4] was “inactive” throughout. Also, the Z-AUC is 1.69 (inactive) in test [5], 1.29 in test [5] (setting [6]) and 1.11 in test [5] (measured here: PEO4 Z-AUC).
Consider `COc1ccc(S(=O)(=O)Nc2cc(-c3csc(C#N)c3)ccc2C)cc1`, for which the values for the Potency in test [1] and in test [2] were 0.105 µM (active) and 0.118 µM (active), respectively. Further, the Potency result in test [3] and in test [4] was “inactive” each time. For the same molecule, the figures for the Z-AUC in test [5], in test [5] (setting [6]) and in test [5] (measured here: PEO4 Z-AUC) were -0.571 (inactive), -1.63 and -1.47, respectively.
As to `CC1=C2C[C@H]3[C@@H](CC[C@@H]4C[C@H](NS(C)(=O)=O)CC[C@@]43C)[C@@H]2CC[C@@]2(C1)O[C@@H]1C[C@H](C)CN[C@H]1[C@H]2C`, the Potency in test [1] and in test [2] was 13.2 µM (active) each time. The Potency result in test [3] and in test [4] was “inactive” each time. Further, the Z-AUC in test [5] is 0.848 (inactive); in test [5] (setting [6]), 0.333; in test [5] (measured here: PEO4 Z-AUC), -0.208.
As for `COc1cc(OC)cc(N2CCN(C(=O)Nc3nc4cc(F)ccc4nc3OC)CC2)c1`, the Potency is 20.9 µM (active) in test [1] and 26.3 µM (active) in test [2]. Also, the Potency result in test [3] and in test [4] was “inactive” in each case. Also, the Z-AUC in test [5] was -0.785 (inactive); in test [5] (setting [6]) it was -0.317; in test [5] (measured here: PEO4 Z-AUC), 0.136.
For the molecule `Nc1ncccc1-c1nc2ccc(-c3ccccc3)nc2n1-c1ccc(C2(N)CCC2)cc1`, the Potency in test [1] was 0.118 µM (active); in test [2], 0.186 µM (active); in test [3], 23 µM (active); in test [4] it was 22.7 µM (active). In addition, the Z-AUC is -0.599 (inactive) in test [5], -0.0298 in test [5] (setting [6]) and -0.137 in test [5] (measured here: PEO4 Z-AUC).
On to `CCNC(=O)Nc1ccc(-c2nc3c(c(N4CCOC[C@@H]4C)n2)CCN(C2COC2)C3)cc1`, for which the Potency in test [1] is 0.833 µM (active); in test [2], 0.742 µM (active). Besides, the Potency result in test [3] and in test [4] was “inactive” each time. Moreover, the Z-AUC in test [5] is 0.987 (inactive); in test [5] (setting [6]), 1.46; in test [5] (measured here: PEO4 Z-AUC) it was 1.27.
With `Cc1cc(Nc2ncnc3ccc(NC4=NC(C)(C)CO4)cc23)ccc1Oc1ccn2ncnc2c1`, the Potency was 18.6 µM (active) in test [1] and 16.6 µM (active) in test [2]. The Potency entry in test [3] and in test [4] was “inactive” in each case. Moreover, the Z-AUC in test [5] was -0.395 (inactive); in test [5] (setting [6]) it was -0.0434; in test [5] (measured here: PEO4 Z-AUC), -0.29.
Take `c1ccc(-c2cc(CCC3CCNCC3)c3ccccc3n2)cc1`: the results for the Potency in test [1] and in test [2] were 16.6 µM (active) and 13.2 µM (active), respectively. For the same molecule, the Potency result in test [3] and in test [4] was “inactive” each time. For the same molecule, the Z-AUC was -0.417 (inactive) in test [5], 0.0933 in test [5] (setting [6]) and 0.16 in test [5] (measured here: PEO4 Z-AUC).
